PubChem BioAssay (NCI)
This is part of a sample that, as a whole, favours compounds with a hit. Of some 83,000 tested, about 20% had one in any assay.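 96-well plates, one dose, 48 hours. Percent growth reported; active if below 10.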 Unmarked numbers belong to inactive results. The source made the active and inactive calls.

Key:
Test in all cases: NCI-60 one-dose screen, 48 h (100 = growth as untreated, 0 = no growth, -100 = all killed)
Conditions in all cases: 10 µM
[1] = test system: EKVX NSCLC
[2] = test system: SN12C renal
[3] = test system: UO-31 renal
[4] = test system: TK-10 renal
[5] = test system: ACHN renal
[6] = test system: CAKI-1 renal
[7] = test system: A498 renal
[8] = test system: CCRF-CEM leukemia
[9] = test system: MOLT-4 leukemia

| SMILES | growth [1] | growth [2] | growth [3] | growth [4] | growth [5] | growth [6] | growth [7] | growth [8] | growth [9] |
| --- | --- | --- | --- | --- | --- | --- | --- | --- | --- |
| CCc1cc(Cl)c(OC)c(C(=O)NCC2CCCN2CC)c1O (configuration not stated) | 82.4% | 92.5% | 61.4% | 104% | 88.5% | 72.2% | 70.1% | 96% | 88% |
| C[C@]12CC[C@@H]3c4ccc(O)cc4CC[C@H]3[C@@H]1CC[C@@H]2NS(=O)(=O)c1ccc(C(F)(F)F)cc1 |  | 42% | 13.6% |  | 26.9% | 38.6% | 61.3% |  | 11.7% |
| C[C@H]1[C@H](OC(=O)CCC(=O)O)O[C@@H]2O[C@]3(C)CC[C@H]4[C@H](C)CC[C@@H]1[C@@]24OO3 | 29.2% | 33.3% | 9.64% (active) | 46.8% | 27% | 16.7% | 80.6% | 39.7% | 14.8% |
| COc1ccc(C2CC(c3cccs3)=NN2c2ccc(S(N)(=O)=O)cc2)cc1 (configuration not stated) |  | 91.3% |  | 108% | 90.2% | 88.9% | 78.5% | 76.3% | 71.3% |
| C[N+]1(CCCCC[N+]2(C)CCCC2)CCCC1 | 80% | 62.4% | 78.5% | 108% | 97.2% | 78.6% | 108% | 67.5% | 91% |
| O=C(CCCCCCC(=O)Nc1ccccc1)NO | 28.8% | 11.7% | -2.53% (active) | 6.84% (active) | 4.68% (active) | -28.3% (active) | -44.9% (active) |  | -5.35% (active) |
| CCCc1nc(C(C)(C)O)c(C(=O)O)n1Cc1ccc(-c2ccccc2-c2nn[nH]n2)cc1 | 106% | 96.4% | 84.6% | 96.8% | 93.5% | 92.6% | 80.2% | 95.8% | 107% |
| Cc1ccccc1N1C(=O)c2cc(S(N)(=O)=O)c(Cl)cc2NC1C (configuration not stated) | 111% | 108% | 82.8% | 104% | 108% | 103% | 108% | 103% | 84.9% |
| O=C(CNc1nnc(-c2cccnc2SCc2ccccc2)s1)Nc1nc(Cl)cc(Cl)n1 | 112% | 103% | 77.4% | 125% | 119% | 102% | 121% | 102% | 95.4% |
| CC(C)Cc1ccc([C@H](C)C(=O)O)cc1 | 104% | 103% | 86.5% | 100% | 108% | 93.7% | 99.1% | 102% | 90.5% |
| CCCCCC(=O)O[C@]1(C(C)=O)CCC2C3CCC4=CC(=O)CC[C@]4(C)C3CC[C@@]21C (some centres not stated) | 27.1% | 21.5% | 18.1% | 40.4% | 24% | 18.6% | 19.4% | 21% | -23.1% (active) |
| CN1CCN(c2cc3c(cc2F)c(=O)c(C(=O)O)cn3-c2ccc(F)cc2)CC1 | 108% | 97.3% | 68.7% | 103% | 95.1% | 94.7% | 86.8% | 102% | 84.2% |
| CC(C)[N+]1(C)C2CC[C@@H]1CC(OC(=O)C(CO)c1ccccc1)C2 (some centres not stated) | 105% | 103% | 90.7% | 107% | 105% | 88.4% | 92.4% | 92.3% | 121% |
| COc1ccc(CCN2CCC(Nc3nc4ccccc4n3Cc3ccc(F)cc3)CC2)cc1 | 45.1% | 34.1% | -19.8% (active) | -6.61% (active) | 12.5% | -1.28% (active) | -9.07% (active) | -13.6% (active) | -40.7% (active) |
| O=C1/C=C/[C@@H](O)[C@@H]2C[C@@H](O)C[C@H]2/C=C/CCC[C@H](CCc2ccc(C(F)(F)F)cc2)O1 | 3.27% (active) | 1.34% (active) | 1.2% (active) | -40% (active) | 8.15% (active) | 8.3% (active) | -29.7% (active) | -11% (active) | -21.5% (active) |
| COc1ccc(Cc2cnc(N)nc2N)cc1OC | 115% | 96.1% | 78% | 110% | 96.5% | 89.1% | 73.4% | 102% | 104% |
| Cc1cc(C(C#N)c2ccc(Cl)cc2)c(Cl)cc1NC(=O)c1cc(I)cc(I)c1O (configuration not stated) | 41.2% | 31% | 79.8% | 65.3% | 79.8% | 38.7% | -37% (active) | 19.1% | 15.3% |
| COc1cc(N)c2ncccc2c1SC | 86% | 105% |  |  | 104% | 99.2% | 71.8% | 98.5% | 101% |
| CC1/C=C/C=C/C=C/C=C/C=C/C=C/C=C/C(O[C@@H]2O[C@H](C)[C@H](O)[C@@H](O)[C@@H]2N)CC(O)C(C(=O)O)C(O)CC(=O)CC(O)CC(O)CC(O)CC(=O)CCCC(=O)CC(=O)OC1C(C)CC(C)C(O)CC(=O)c1ccc(N)cc1 (some centres not stated) | -98.6% (active) | -93.4% (active) | -96.4% (active) | -96.8% (active) | -99.7% (active) | -98.2% (active) | -98.4% (active) | -59.2% (active) | -72.2% (active) |
| CCC1NC(=O)c2cc(S(N)(=O)=O)c(Cl)cc2N1 (configuration not stated) | 109% | 94% | 98.8% | 106% | 108% | 104% | 110% | 97.7% | 113% |
